Compound activity: PubChem BioAssay, Broad Institute
STK33 inh – inhibitors of human STK33 kinase; Q9BYT3; ADP-Glo luminescence, MBP substrate; inhibition, % at 12.5 µM; 27,000 tested, 0.44% active; AID 2322; in the data active means inhibition above about 20%; inconclusive means no clear call, values can overlap the other calls
p53 PUMA act – mutant p53 pathway reactivation; SW480 PUMA-promoter luciferase; activation, % at 9.98 µM; 28,000 tested, 1.5% active; in the data active means activation above about 52%; inconclusive means no clear call, values can overlap the other calls
ID4 binder – ID4 (human) binding; small molecule microarray, Flag-ID4 binding, fluorescence F/B; calls only; 31,000 tested, 1.2% active; call rule not given here;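 further: a binder raises fluorescence above local background on the spot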
Target sequence (P47928 whole entry, looked up): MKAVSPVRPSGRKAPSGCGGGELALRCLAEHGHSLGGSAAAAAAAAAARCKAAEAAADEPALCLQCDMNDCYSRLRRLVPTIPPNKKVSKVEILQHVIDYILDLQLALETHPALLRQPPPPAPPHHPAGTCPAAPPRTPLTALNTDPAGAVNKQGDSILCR
* hit, by the source's call. Compounds with a hit are over-represented: about 2.1% of the library has one in this group of screens.

`C[C@H]1CN([C@@H](C)CO)C(=O)CCCn2nncc2CO[C@H]1CN(C)CC1CCCCC1` gave STK33 inh -0.6 and ID4 binder inactive.
Screening C[C@@H]1CN([C@H](C)CO)C(=O)CCCn2cc(nn2)CO[C@H]1CN(C)C(=O)c1ccc(N2CCN(C)CC2)cc1 returned STK33 inh 0.1, p53 PUMA act 12.4 and ID4 binder inactive.
Screening COc1ccc(S(=O)(=O)N(C)C[C@@H]2OCc3cnnn3CCCC(=O)N([C@H](C)CO)C[C@@H]2C)cc1 returned STK33 inh -4.6.
For CC(Oc1ccccc1)C(=O)Nc1cccc(-c2nnc(-c3ccccc3)o2)c1 (stereo unspecified) the results were STK33 inh 4.2, p53 PUMA act 114.1* and ID4 binder inactive.
Screening CCC1=C/C(=C\N(C)c2ccccc2)C(=O)S1 returned p53 PUMA act 75.4* and ID4 binder inactive.
Screening Cc1ccc(OCC(=O)Nc2cccc(C(=O)O)c2C)cc1 returned STK33 inh -8.9, p53 PUMA act 66.3* and ID4 binder inactive.
For Cc1ccc(-c2cc(C(=O)NCc3ccco3)no2)cc1 the results were STK33 inh -3.0, p53 PUMA act 73.4* and ID4 binder inactive.
Screening C[C@H]1CN([C@@H](C)CO)C(=O)Cc2cc(NC(=O)Cc3cn(C)c4ccccc34)ccc2O[C@@H]1CN(C)C(=O)Nc1ccc2c(c1)OCO2 returned STK33 inh -2.5.
Screening C[C@@H]1CN([C@H](C)CO)C(=O)c2cc(NC(=O)NC3CCCCC3)ccc2O[C@@H]1CN(C)S(=O)(=O)c1cccs1 returned p53 PUMA act -40.8 and ID4 binder inactive.
Screening CC(C)NC(=O)N(C)C[C@H]1Oc2ccc(NC(=O)Cn3cnnn3)cc2C(=O)N([C@@H](C)CO)C[C@@H]1C returned STK33 inh -1.5.
Screening N#CC1=C(SCC(=O)Nc2cccc3cccnc23)NC(=O)C(C#N)C12CCCCC2 (stereo unspecified) returned STK33 inh -1.2, p53 PUMA act -11.1 and ID4 binder inactive.
C[C@H](CO)N1C[C@H](C)[C@@H](CN(C)C(=O)NC2CCCCC2)Oc2ccc(NC(=O)Cc3ccccc3)cc2CC1=O was read as p53 PUMA act 1.4 and ID4 binder inactive.
For CC(C)NC(=O)Nc1ccc2c(c1)C(=O)N([C@@H](C)CO)C[C@H](C)[C@H](CN(C)Cc1ccccc1)OCCCC[C@H](C)O2 the results were p53 PUMA act -10.0 and ID4 binder inactive.
For Cc1ccc2oc(-c3cccc(NC(=O)COc4ccc(Cl)cc4)c3C)nc2c1 the results were STK33 inh 3.1, p53 PUMA act 65.8* and ID4 binder inactive.
C[C@@H]1CN([C@H](C)CO)C(=O)CCCn2nncc2CO[C@H]1CN(C)C(=O)Cc1ccccc1 was read as STK33 inh 3.5.
For C[C@H]1CN([C@@H](C)CO)C(=O)Cc2cc(NC(=O)Cc3ccccc3)ccc2O[C@H]1CN(C)C(=O)Nc1ccc(C(F)(F)F)cc1 the results were STK33 inh 0.0.
For COc1ccccc1-c1cc(=O)c2ccccc2o1 the results were STK33 inh 4.8, p53 PUMA act 138.0* and ID4 binder inactive.
For COc1ccc([Si](C)(C)[C@@H]2[C@@H](CCO)O[C@]3(C(=O)N(C)c4c(Br)cc(C)cc43)[C@H]2C)cc1 the results were STK33 inh 6.1 and ID4 binder inactive.
`O=C(O)c1ccccc1Nc1nc(N2CCOCC2)nc(N2CCOCC2)n1` gave STK33 inh 0.7, p53 PUMA act 55.8* and ID4 binder inactive.
`N#C/C(=C/c1ccc(O)c(O)c1)C(=O)Nc1ccccc1` gave p53 PUMA act inconclusive and ID4 binder inactive.
OCc1nc2ccccc2n1CC(O)Cn1ccc2ccccc21 (stereo unspecified) was read as STK33 inh -2.0, p53 PUMA act -14.9 and ID4 binder inactive.
`OC(COc1ccccc1Cl)Cn1cnc2ccccc21` (stereo unspecified) gave STK33 inh 0.8, p53 PUMA act 110.5* and ID4 binder inactive.
For C[C@@H]1CN([C@H](C)CO)C(=O)c2cccc(NC(=O)C3CCOCC3)c2O[C@@H]1CN(C)Cc1ccc(Cl)c(Cl)c1 the results were p53 PUMA act -3.9 and ID4 binder inactive.
Screening COc1ccccc1NC(=O)C(C)N1c2cccc3cccc(c23)S1(=O)=O (stereo unspecified) returned STK33 inh 2.4, p53 PUMA act -1.0 and ID4 binder inactive.
`O=C(/C=C/c1ccc(O)cc1)c1ccc(O)cc1O` gave STK33 inh 49.6*.
Screening C[C@H](CO)N1C[C@H](C)[C@H](CN(C)C)Oc2cc(C#Cc3cccc(F)c3)ccc2S1(=O)=O returned p53 PUMA act -2.9 and ID4 binder inactive.
`N#C[C@H]1[C@@H](c2ccc(-c3cccnc3)cc2)[C@@H](CO)N1C(=O)C1CC1` gave ID4 binder inactive.
For COc1ccc(Cl)cc1NC(=O)CSc1n[nH]c(-c2ccccc2C)n1 the results were STK33 inh 1.0, p53 PUMA act -6.6 and ID4 binder inactive.
Screening COc1ccccc1-c1cc(C(F)F)n2ncc(C(=O)NCc3cccnc3)c2n1 returned STK33 inh 2.0, p53 PUMA act -2.1 and ID4 binder inactive.
For O=C1O[C@@H](c2ccccc2)[C@@H](c2ccccc2)N2[C@@H](c3ccc(OCCO)cc3)[C@]3(C(=O)Nc4ccc(C#CCCO)cc43)[C@@H](C(=O)N3CCCCCCC3)[C@H]12 the results were STK33 inh 14.0.
`CCOC(=O)c1c(C)n(C)c2ccc(OC(=O)CN3C(=O)c4ccccc4C3=O)cc12` gave STK33 inh 4.1, p53 PUMA act 9.5 and ID4 binder inactive.
Screening CC(Oc1ccc(Cl)cc1Cl)/C(N)=N/O (stereo unspecified) returned p53 PUMA act 12.2 and ID4 binder inactive.
Cc1ccnc(SCC(=O)Nc2cccc(C(F)(F)F)c2)n1 was read as STK33 inh -2.0, p53 PUMA act -9.7 and ID4 binder inactive.
For C[C@H](CO)N1C[C@H](C)[C@@H](CN(C)C(=O)Nc2ccccc2F)OCc2cnnn2CCCC1=O the results were STK33 inh -1.3, p53 PUMA act 11.2 and ID4 binder active.
C[C@@H]1CN([C@H](C)CO)C(=O)c2cc(-c3cccnc3)cnc2O[C@@H]1CN(C)C(=O)C1CCOCC1 was read as p53 PUMA act 15.2.
For COc1cccc(S(=O)(=O)N[C@@H]2C=C[C@@H](CC(=O)NC3Cc4ccccc4C3)O[C@@H]2CO)c1 the results were ID4 binder inactive.
`Cn1c(SCC(=O)Nc2cccc(F)c2)nnc1-c1cc2ccccc2o1` gave STK33 inh 2.0, p53 PUMA act -10.1 and ID4 binder inactive.
Screening CC1=CCC(C(=O)O)C(C(=O)Nc2ccc(OC(F)(F)F)cc2)C1 (stereo unspecified) returned STK33 inh -1.4, p53 PUMA act -11.4 and ID4 binder inactive.
For CCn1c(SCC(=O)Nc2ccc(Br)c(Cl)c2)nnc1-c1ccc(Cl)cc1 the results were STK33 inh -0.6, p53 PUMA act -17.3 and ID4 binder inactive.
C[C@H]1CN([C@@H](C)CO)C(=O)CCCn2nncc2CO[C@@H]1CN(C)C(=O)Nc1ccccc1F was read as STK33 inh -4.1, p53 PUMA act 13.3 and ID4 binder inactive.
Screening COc1ccc(S(=O)(=O)N(C)C[C@H]2Oc3ccc(NC(=O)CCCN(C)C)cc3C(=O)N([C@H](C)CO)C[C@@H]2C)cc1 returned p53 PUMA act -12.2 and ID4 binder active.
